Laboratory results: PubChem BioAssay (EPA / NIEHS)
Several values for one entry are separate records, joined by “and”; a condition that tells them apart may be missing. Identical values can stand only once. Records with an inconclusive call do not appear. Some compounds were tested as several samples or in several runs, with calls that do not always agree. Activity calls are given as the source filed them. Rule for the calls, unless noted: active = hit-call score of the fitted dose curve at least 0.9, where 1 is the maximum; inactive = score below 0.9.

What was measured:
[1] = ATG_NFI_CIS: Attagene CIS-FACTORIAL HepG2 Assay for human Nuclear Factor I (NFI) (AID 2282989); details: HepG2 cis-regulatory reporter, NFI response element transcription; actives raise or lower the signal
Summary of the method: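 After transient transfection of HepG2 with cis-promoter reporter constructs and 24 h dosing, RNA is reverse-transcribed, amplified, 6-FAM end-labelled and HpaI-digested before capillary analysis. Bidirectional curve fitting against DMSO.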

[2] = target: Myc proto-oncogene protein (Homo sapiens) (UniProt P01106); assay: ATG_Myc_CIS: Attagene CIS-FACTORIAL HepG2 Assay for human Myelocytomatosis (Myc) Proto-Oncogene Transcription Factor (AID 2282990); details: HepG2, Attagene cis-reporter transcription factor activity; actives raise or lower the signal
Summary of the method: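 Fluorescence intensity of reporter-specific cDNA fragments, separated by capillary electrophoresis, gives the signal. Transfected HepG2 cells carrying cis-promoter reporter constructs are incubated with compound for 24 h; DMSO serves as baseline.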

[3] = ATG_NF_kB_CIS: Attagene CIS-FACTORIAL HepG2 Assay for human Nuclear Factor Kappa B (NF-kB) (AID 2282991); details: HepG2 Attagene cis-factorial NF-kB reporter mRNA; actives raise or lower the signal
Summary of the method: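 Multiplexed cis-reporter assay in transiently transfected HepG2. 24 h treatment; RNA isolated, RT-PCR, labelled fragments resolved by CE. DMSO baseline.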

[4] = ATG_NRF2_ARE_CIS: Attagene CIS-FACTORIAL HepG2 Assay for human Nuclear Factor Erythroid 2 Related Factor 2 (NFR2) response to Antioxidant Response Elements (ARE) (AID 2282992); details: HepG2 Attagene ARE/NRF2 reporter, transcription factor activity; actives raise or lower the signal
Summary of the method: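 Endogenous transcription factor activity read out as reporter transcript levels (RT-PCR plus capillary electrophoresis, fluorescence) in transiently transfected HepG2 cells. Measured at 24 h after dosing; gain or loss of signal fitted versus DMSO.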

[5] = ATG_Oct_MLP_CIS: Attagene CIS-FACTORIAL HepG2 Assay for human Octamer-Binding Transcription Factor (Oct) (AID 2282993); details: HepG2 Attagene cis-factorial Oct reporter, mRNA; actives raise or lower the signal
Summary of the method: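 Cells of the HepG2 line express promoter-controlled reporter sequences whose mRNA levels, after 24 h treatment, are measured by RT-PCR and capillary electrophoresis. Increases and decreases are scored relative to DMSO.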

[6] = target: Cellular tumor antigen p53 (Homo sapiens) (UniProt P04637); assay: ATG_p53_CIS: Attagene CIS-FACTORIAL HepG2 Assay for human p53 Transcription Factor (AID 2282994); details: HepG2 p53 cis-element reporter, Attagene mRNA; actives raise or lower the signal
Summary of the method: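 Endogenous p53 activity read in transiently transfected HepG2 from a cis-element-driven reporter transcript after 24 h exposure. RNA reverse-transcribed, PCR-amplified, fluorescently labelled and sized by capillary electrophoresis; gain or loss fitted against DMSO baseline.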

[7] = target: human Peroxisome Proliferator-activated Receptor alpha (PPARa), PPARA (gene 5465) (UniProt Q07869); assay: ATG_PPARa_TRANS: Attagene TRANS-FACTORIAL HepG2 Assay for human Peroxisome Proliferator-activated Receptor alpha (PPARa) (AID 2283001; active = hit-call score of the fitted dose curve at least 0.9, where 1 is the maximum)
Summary of the method: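 Transient HepG2 transfection, GAL4-UAS reporters, NR-Gal4 chimeras; 24 h compound exposure. Readout: reporter transcripts by RT-PCR, 6-FAM primer extension, HpaI digest, capillary electrophoresis. Positive direction vs DMSO baseline.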

[8] = target: human Retinoic Acid Receptor beta (RARb), RARB (gene 5915) (UniProt P10826); assay: ATG_RARb_TRANS: Attagene TRANS-FACTORIAL HepG2 Assay for human Retinoic Acid Receptor beta (AID 2283004; active = hit-call score of the fitted dose curve at least 0.9, where 1 is the maximum)
Summary of the method: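 HepG2, transient MRTU transfection, NR–Gal4 chimera, 24 h treatment; RT-PCR plus CE fluorescence detection of reporter mRNA; gain of signal vs DMSO.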

[9] = target: Retinoic acid receptor alpha (Homo sapiens) (UniProt P10276); assay: ATG_RARa_TRANS: Attagene TRANS-FACTORIAL HepG2 Assay for human Retinoic Acid Receptor alpha (RARa) (AID 2283005; active = hit-call score of the fitted dose curve at least 0.9, where 1 is the maximum)
Summary of the method: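 HepG2 transiently transfected with multiplex GAL4-UAS reporter units including a human RARa–GAL4 chimera; 24 h compound exposure. Reporter mRNA quantified by RT-PCR, 6-FAM labeling and capillary electrophoresis; gain of signal versus DMSO.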

[10] = target: Peroxisome proliferator-activated receptor gamma (Homo sapiens) (UniProt P37231); assay: ATG_PPARg_TRANS: Attagene TRANS-FACTORIAL HepG2 Assay for human Peroxisome Proliferator-activated Receptor-gamma (PPARg) (AID 2283007; active = hit-call score of the fitted dose curve at least 0.9, where 1 is the maximum)
Summary of the method: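 Human hepatoma HepG2, transient MRTU transfection, 24 h treatment. mRNA reporter signal by RT-PCR plus capillary electrophoresis, fluorescence detection; fitted for increase over DMSO negative control.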

[11] = target: Nuclear receptor subfamily 1 group I member 2 (Homo sapiens) (UniProt O75469); assay: ATG_PXR_TRANS: Attagene TRANS-FACTORIAL HepG2 Assay for human Pregnane X Receptor (PXR) (AID 2283008; active = hit-call score of the fitted dose curve at least 0.9, where 1 is the maximum)
Summary of the method: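 Transactivation by exogenous PXR–GAL4 fusion measured as reporter transcript induction after 24 h compound treatment of transfected human HepG2 cells. Read-out via RT-PCR and capillary electrophoresis of labelled fragments, fitted upward relative to DMSO.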

[12] = target: human Retinoic Acid Receptor gamma (RARg), RARG (gene 5916) (UniProt P13631); assay: ATG_RARg_TRANS: Attagene TRANS-FACTORIAL HepG2 Assay for human Retinoic Acid Receptor gamma (RARg) (AID 2283009; active = hit-call score of the fitted dose curve at least 0.9, where 1 is the maximum)
Summary of the method: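 Gain-of-signal relative to DMSO is reported from fluorescent capillary electrophoresis of RT-PCR reporter products. These came from HepG2 cells expressing transfected RARg-GAL4 chimeras with UAS reporters, harvested 24 h after dosing.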

[13] = target: human RAR-related Orphan Receptor beta (RORb), RORB (gene 6096) (UniProt Q92753); assay: ATG_RORb_TRANS: Attagene TRANS-FACTORIAL HepG2 Assay for human RAR-related Orphan Receptor beta (RORb) (AID 2283010; active = hit-call score of the fitted dose curve at least 0.9, where 1 is the maximum)
Summary of the method: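 Multiplexed transcription-factor reporter assay: HepG2 cells transiently carrying NR-Gal4/GAL4-UAS constructs, 24 h treatment, mRNA quantified by RT-PCR plus capillary electrophoresis fluorescence; activity scored as induction over DMSO.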

[14] = target: human Peroxisome Proliferator-activated Receptor delta (PPARd), PPARD (gene 5467) (UniProt Q03181); assay: ATG_PPARd_TRANS: Attagene TRANS-FACTORIAL HepG2 Assay for human Peroxisome Proliferator-activated Receptor delta (PPARd) (AID 2283002; active = hit-call score of the fitted dose curve at least 0.9, where 1 is the maximum)
Summary of the method: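 Fluorescence from capillary electrophoresis of labelled RT-PCR reporter fragments gives the signal; DMSO sets baseline. Cells: HepG2 transiently carrying GAL4-UAS reporter units plus chimeric nuclear receptor-Gal4 proteins, exposed to chemicals for 24 h.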

[15] = BSK_3C_TissueFactor: BioMAP Diversity Plus: 3C Assay for Tissue Factor Biomarker Activity (AID 2282997); details: BioMAP 3C HUVEC, tissue factor biomarker readout; actives raise or lower the signal
Summary of the method: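 Cells used were primary human umbilical vein endothelial cells. They were dosed with chemical, and after 24 h Tissue Factor was quantified by ELISA. Curves were fitted bidirectionally with DMSO as baseline.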

[16] = BSK_3C_uPAR: BioMAP Diversity Plus: 3C Assay for Urokinase-type plasminogen activator receptor (uPAR) Biomarker Activity (AID 2282998); details: BioMAP 3C HUVEC, uPAR biomarker ELISA; actives raise or lower the signal
Summary of the method: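 Endothelial primary cells of human umbilical vein origin received test chemical; 24 h later uPAR was assayed by ELISA. Fitting was bidirectional, DMSO as negative control.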

[17] = BSK_3C_VCAM1: BioMAP Diversity Plus: 3C Assay for Vascular cell adhesion molecule 1 (VCAM1) Biomarker Activity (AID 2282999); details: BioMAP 3C HUVEC, VCAM1 ELISA, cytokine-stimulated; actives raise or lower the signal
Summary of the method: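 HUVEC primary cells, 24 h compound exposure; VCAM-1 by ELISA; gain/loss of signal fitted bidirectionally vs DMSO baseline.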

[18] = BSK_4H_Eotaxin3: BioMAP Diversity Plus: 4H Assay for Eotaxin 3 Biomarker Activity (AID 2283000); details: primary human endothelial cells (HUVEC); actives raise or lower the signal
Summary of the method: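 Endothelial primary cells (human umbilical vein) exposed to compound for 24 h. ELISA detection of Eotaxin-3.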

[19] = read-out: Intercellular Adhesion Molecule 1 (ICAM1), ICAM1 (gene 3383); assay: BSK_3C_ICAM1: BioMAP Diversity Plus: 3C Assay for Intercellular Adhesion Molecule 1 (ICAM1) Biomarker Activity (AID 2283003); details: primary human endothelial cells (HUVEC); actives raise or lower the signal
Summary of the method: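 Using DMSO as baseline, bidirectional curve fitting was applied to ICAM-1 ELISA signals from HUVEC in the 3C system, measured 24 h after compound addition.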

[20] = BSK_3C_Proliferation: Cell Proliferation Assessment in the BioMAP Diversity Plus: 3C Assay (AID 2283006); details: primary human endothelial cells (HUVEC)
Summary of the method: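 Measured here: sulforhodamine B (0.1%) staining of TCA-fixed sub-confluent umbilical vein endothelial cultures 48 h post-dosing, absorbance 560 nm. DMSO served as negative control and baseline; both signal gain and loss were modelled.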

Measured: AC50

human RAR-related Orphan Receptor beta (RORb), RORB (gene 6096), sequence (Q92753 whole entry, looked up, the tested form may be a part): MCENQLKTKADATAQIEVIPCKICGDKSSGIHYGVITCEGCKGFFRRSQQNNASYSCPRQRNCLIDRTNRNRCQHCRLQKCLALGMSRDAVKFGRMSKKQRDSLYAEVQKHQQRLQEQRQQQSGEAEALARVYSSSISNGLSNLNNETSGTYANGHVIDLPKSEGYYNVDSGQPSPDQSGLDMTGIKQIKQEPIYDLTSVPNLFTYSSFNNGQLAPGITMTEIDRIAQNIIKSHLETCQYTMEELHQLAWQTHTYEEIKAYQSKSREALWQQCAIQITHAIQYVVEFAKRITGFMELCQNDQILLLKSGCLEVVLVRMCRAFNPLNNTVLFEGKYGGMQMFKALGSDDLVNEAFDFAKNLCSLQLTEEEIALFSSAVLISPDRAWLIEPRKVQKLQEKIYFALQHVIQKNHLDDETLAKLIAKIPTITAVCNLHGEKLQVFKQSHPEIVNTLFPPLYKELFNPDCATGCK
human Retinoic Acid Receptor beta (RARb), RARB (gene 5915), sequence (P10826 whole entry, looked up, the tested form may be a part): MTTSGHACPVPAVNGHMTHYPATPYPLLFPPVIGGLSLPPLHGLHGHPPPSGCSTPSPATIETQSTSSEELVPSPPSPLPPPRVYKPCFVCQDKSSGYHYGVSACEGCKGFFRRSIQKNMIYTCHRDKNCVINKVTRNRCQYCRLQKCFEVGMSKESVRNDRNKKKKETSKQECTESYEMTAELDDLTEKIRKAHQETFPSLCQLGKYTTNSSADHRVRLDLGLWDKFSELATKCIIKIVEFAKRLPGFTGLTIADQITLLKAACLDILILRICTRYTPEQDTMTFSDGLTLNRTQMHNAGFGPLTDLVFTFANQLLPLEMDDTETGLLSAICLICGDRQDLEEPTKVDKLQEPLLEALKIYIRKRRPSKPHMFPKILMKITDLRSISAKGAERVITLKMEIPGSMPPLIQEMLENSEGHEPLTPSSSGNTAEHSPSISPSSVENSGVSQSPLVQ
Retinoic acid receptor alpha (Homo sapiens), sequence (P10276 whole entry, looked up, the tested form may be a part): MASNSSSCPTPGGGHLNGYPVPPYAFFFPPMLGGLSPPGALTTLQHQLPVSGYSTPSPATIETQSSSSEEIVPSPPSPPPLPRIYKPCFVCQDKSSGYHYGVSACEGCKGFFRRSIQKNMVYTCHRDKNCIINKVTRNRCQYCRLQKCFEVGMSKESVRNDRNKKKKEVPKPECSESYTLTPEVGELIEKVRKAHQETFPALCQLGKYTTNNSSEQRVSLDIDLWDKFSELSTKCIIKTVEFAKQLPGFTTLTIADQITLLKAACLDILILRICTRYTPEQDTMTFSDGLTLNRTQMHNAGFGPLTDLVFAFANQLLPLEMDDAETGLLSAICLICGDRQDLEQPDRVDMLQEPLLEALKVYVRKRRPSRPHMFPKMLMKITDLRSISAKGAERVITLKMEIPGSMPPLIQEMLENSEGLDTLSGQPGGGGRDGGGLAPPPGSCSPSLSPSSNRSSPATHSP
human Peroxisome Proliferator-activated Receptor delta (PPARd), PPARD (gene 5467), sequence (Q03181 whole entry, looked up, the tested form may be a part): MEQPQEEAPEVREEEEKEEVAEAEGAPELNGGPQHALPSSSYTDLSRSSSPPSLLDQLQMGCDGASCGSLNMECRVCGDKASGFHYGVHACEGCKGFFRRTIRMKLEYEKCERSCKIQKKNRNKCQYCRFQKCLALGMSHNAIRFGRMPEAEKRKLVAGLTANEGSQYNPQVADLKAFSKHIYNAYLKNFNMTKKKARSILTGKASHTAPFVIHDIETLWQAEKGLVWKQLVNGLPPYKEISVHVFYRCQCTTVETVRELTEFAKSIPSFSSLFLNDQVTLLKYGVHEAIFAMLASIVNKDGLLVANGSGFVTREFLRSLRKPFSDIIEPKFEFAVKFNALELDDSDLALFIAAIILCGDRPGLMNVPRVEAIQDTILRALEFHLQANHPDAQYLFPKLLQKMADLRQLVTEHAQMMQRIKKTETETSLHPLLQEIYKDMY
Cellular tumor antigen p53 (Homo sapiens), sequence (P04637 whole entry, looked up): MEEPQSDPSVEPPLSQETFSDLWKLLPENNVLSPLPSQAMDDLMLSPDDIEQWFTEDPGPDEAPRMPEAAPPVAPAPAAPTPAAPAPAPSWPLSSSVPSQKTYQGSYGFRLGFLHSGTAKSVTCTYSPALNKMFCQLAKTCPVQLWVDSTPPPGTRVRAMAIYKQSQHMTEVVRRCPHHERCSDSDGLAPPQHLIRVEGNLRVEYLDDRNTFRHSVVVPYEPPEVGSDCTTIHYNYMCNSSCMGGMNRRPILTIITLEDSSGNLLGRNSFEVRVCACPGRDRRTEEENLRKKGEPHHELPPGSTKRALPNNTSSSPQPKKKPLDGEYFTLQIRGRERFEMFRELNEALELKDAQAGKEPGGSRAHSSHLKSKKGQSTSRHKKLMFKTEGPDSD
Nuclear receptor subfamily 1 group I member 2 (Homo sapiens), sequence (O75469 whole entry, looked up, the tested form may be a part): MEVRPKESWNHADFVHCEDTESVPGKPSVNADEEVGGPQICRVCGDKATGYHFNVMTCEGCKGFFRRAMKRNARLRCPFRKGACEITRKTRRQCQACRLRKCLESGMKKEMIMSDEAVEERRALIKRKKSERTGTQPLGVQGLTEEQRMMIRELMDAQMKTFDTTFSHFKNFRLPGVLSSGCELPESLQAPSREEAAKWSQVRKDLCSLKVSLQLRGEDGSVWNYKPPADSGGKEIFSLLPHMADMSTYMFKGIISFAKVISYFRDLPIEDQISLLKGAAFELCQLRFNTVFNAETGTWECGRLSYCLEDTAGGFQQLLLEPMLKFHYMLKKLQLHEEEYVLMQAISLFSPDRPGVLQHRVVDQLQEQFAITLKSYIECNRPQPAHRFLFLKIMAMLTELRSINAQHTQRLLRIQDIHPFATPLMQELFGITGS
Myc proto-oncogene protein (Homo sapiens), sequence (P01106 whole entry, looked up, the tested form may be a part): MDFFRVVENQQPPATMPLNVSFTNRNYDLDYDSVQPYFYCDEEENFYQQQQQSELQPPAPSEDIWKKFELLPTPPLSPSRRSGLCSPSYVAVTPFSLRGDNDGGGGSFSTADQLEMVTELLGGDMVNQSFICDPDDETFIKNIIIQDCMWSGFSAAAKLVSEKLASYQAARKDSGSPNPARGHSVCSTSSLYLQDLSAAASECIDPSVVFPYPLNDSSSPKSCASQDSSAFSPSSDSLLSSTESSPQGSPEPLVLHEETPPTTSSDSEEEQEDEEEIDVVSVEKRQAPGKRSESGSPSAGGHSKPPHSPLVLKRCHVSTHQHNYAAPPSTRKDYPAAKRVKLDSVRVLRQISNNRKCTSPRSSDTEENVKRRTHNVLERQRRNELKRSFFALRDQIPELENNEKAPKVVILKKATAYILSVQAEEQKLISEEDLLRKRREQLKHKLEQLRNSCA
human Peroxisome Proliferator-activated Receptor alpha (PPARa), PPARA (gene 5465), sequence (Q07869 whole entry, looked up, the tested form may be a part): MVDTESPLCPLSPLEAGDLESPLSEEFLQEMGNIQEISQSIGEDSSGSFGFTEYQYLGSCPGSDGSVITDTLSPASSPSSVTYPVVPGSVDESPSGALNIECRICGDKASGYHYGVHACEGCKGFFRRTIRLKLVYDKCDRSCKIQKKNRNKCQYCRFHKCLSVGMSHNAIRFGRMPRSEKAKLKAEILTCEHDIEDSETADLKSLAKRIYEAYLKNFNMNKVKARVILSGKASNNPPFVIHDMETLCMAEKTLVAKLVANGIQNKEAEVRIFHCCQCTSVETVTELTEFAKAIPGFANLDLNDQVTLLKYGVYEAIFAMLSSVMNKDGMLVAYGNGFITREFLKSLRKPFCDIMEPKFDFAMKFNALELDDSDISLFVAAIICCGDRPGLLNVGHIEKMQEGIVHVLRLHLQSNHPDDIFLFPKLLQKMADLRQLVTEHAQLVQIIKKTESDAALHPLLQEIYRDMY
human Retinoic Acid Receptor gamma (RARg), RARG (gene 5916), sequence (P13631 whole entry, looked up, the tested form may be a part): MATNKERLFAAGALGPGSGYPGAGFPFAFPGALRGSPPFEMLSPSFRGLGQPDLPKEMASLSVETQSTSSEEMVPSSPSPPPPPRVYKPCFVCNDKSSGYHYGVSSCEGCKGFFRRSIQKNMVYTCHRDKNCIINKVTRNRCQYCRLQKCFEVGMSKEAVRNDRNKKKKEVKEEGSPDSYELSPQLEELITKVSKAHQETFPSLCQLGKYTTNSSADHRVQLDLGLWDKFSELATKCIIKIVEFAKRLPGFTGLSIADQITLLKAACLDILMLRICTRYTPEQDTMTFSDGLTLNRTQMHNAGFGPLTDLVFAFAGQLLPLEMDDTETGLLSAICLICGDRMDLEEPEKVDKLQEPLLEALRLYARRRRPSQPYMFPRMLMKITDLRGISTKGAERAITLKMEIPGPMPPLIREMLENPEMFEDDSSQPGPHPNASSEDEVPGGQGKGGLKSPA
Peroxisome proliferator-activated receptor gamma (Homo sapiens), sequence (P37231 whole entry, looked up): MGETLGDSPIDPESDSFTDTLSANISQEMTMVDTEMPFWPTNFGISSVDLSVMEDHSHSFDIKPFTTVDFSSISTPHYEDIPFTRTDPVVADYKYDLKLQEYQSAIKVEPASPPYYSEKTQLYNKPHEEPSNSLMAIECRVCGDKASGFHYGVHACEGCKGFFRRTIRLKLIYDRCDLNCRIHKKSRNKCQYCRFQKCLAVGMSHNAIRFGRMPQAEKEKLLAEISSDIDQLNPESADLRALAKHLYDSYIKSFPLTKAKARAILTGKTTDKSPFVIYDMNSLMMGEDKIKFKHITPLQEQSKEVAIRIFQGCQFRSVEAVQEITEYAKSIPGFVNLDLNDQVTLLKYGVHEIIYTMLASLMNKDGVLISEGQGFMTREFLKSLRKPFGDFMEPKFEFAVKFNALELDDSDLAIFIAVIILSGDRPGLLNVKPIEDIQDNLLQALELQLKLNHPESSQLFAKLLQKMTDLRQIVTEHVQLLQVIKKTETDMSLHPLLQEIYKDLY

O=C1C(Cl)=C(Cl)C(=O)c2ccccc21
active: [4] 2.2 µM
not listed: [14] | [15] | [16] | [17] | [18] | [19] | [20]
inactive: all other assays above

CCCCP(CCCC)CCCC
inactive: [1] | [2] | [3] | [4] | [5] | [6] | [14] | [13]
active: [11] 7.21 µM

N#CCCO
inactive: [1] | [2] | [3] | [4] | [5] | [6] | [7] | [12] | [13]

ClCc1cccnc1
inactive: [2] | [3] | [6] | [14] | [11] | [13]
active: [1] 60.8 µM | [4] 27.9 µM | [5] 50.9 µM | [10] 51.8 µM

CCC[CH2][Sn]([Cl])([Cl])[Cl]
inactive: [1] | [2] | [3] | [5] | [6] | [11] | [13]
active: [4] 5.38 µM

CCCCCCCCC(=O)NCc1ccc(O)c(OC)c1
active: [1] 151 µM | [4] 38.3 µM | [10] 27.3 µM
not listed: [6] | [8] | [9] | [13] | [20]
inactive: all other assays above

CN(CCCC(=O)c1cccnc1)N=O
inactive: [1] | [2] | [3] | [4] | [5] | [6] | [7] | [14] | [11] | [13]

Cc1ccccc1N
not listed: [6] | [8] | [9] | [10] | [11] | [12] | [13] | [20]
inactive: all other assays above

CC12CC1(C)C(=O)N(c1cc(Cl)cc(Cl)c1)C2=O (stereo not drawn)
inactive: [1] | [2] | [3] | [4] | [5] | [15] | [16] | [17] | [18] | [7] | [14] | [19] | [20] | [10] | [11] | [13]
active: [11] 2.03 µM and 4.13 µM and 2.07 µM

Cc1ccc(N)cc1Cl
inactive: [1] | [2] | [3] | [4] | [5] | [7] | [10] | [11]

CC(C)C1CCC(Cc2ccc(Cl)cc2)C1(O)Cn1cncn1 (stereo not drawn)
active: [4] 13.2 µM | [11] 1.79 µM
inactive: [1] | [2] | [3] | [5] | [8] | [9] | [10] | [12]

Cl/C=C/Cl
inactive: [1] | [2] | [3] | [4] | [5] | [13]

C=CC(=O)N(C)C
inactive: [1] | [2] | [3] | [4] | [5] | [14] | [10] | [11]

CC(C)(C)c1cc(O)ccc1O
active: [4] 9.05 µM | [17] 28.1 µM | [18] 27.4 µM | [10] 52.5 µM | [11] 3.34 µM
inactive: [1] | [2] | [3] | [6] | [15] | [16] | [7] | [19]

[O-][Cl+2]([O-])O
inactive: [1] | [2] | [3] | [4] | [6]

CC(C)(c1ccc(OCC2CO2)cc1)c1ccc(OCC2CO2)cc1 (stereo not drawn)
inactive: [1] | [2] | [3] | [10] | [11]
active: [4] 8.41 µM | [5] 24.9 µM

O=C(OC1CCCCC1)c1ccccc1C(=O)OC1CCCCC1
inactive: [1] | [2] | [3] | [5]
active: [4] 18.4 µM | [15] 7.93 µM | [17] 11.7 µM | [18] 12.1 µM | [19] 14.6 µM | [10] 8.15 µM | [11] 0.554 µM

CCOC(=O)CP(=O)(OCC)OCC
inactive: [1] | [2] | [3] | [4] | [5] | [10] | [11]

O=C(Cl)c1ccc(Cl)cc1
inactive: [1] | [2] | [3] | [4] | [5] | [7] | [9] | [10]

CC1CN1P(=O)(N1CC1C)N1CC1C (stereo not drawn)
inactive: [1] | [2] | [3] | [4] | [5] | [7] | [10] | [11]

CC(C)OC(=O)Nc1ccccc1
inactive: [1] | [2] | [3] | [4] | [5] | [8] | [9] | [10] | [11] | [12]

CN(C)N=O
not listed: [5] | [8] | [9] | [10] | [13] | [14] | [16] | [20]
inactive: all other assays above

CC(C)c1cccc(C(C)C)c1O
active: [11] 4.74 µM
not listed: [5] | [7] | [15] | [16] | [17] | [18] | [19] | [20]
inactive: all other assays above
